Shown are actives, neighbours in structure and some others; about 7.8% of the full set was active somewhere.
Vaccinia Venus: inhibitors of vaccinia virus (Venus reporter); Vaccinia virus Venus reporter expression, fluorescence; Potency, µM (top dose mostly 36.5 µM), most hits filed as inhibitors; 330,000 tested, 0.46% active; calls by dose curve; tested in A549 cells; further: nearly all actives have a fitted effect of over 30% in size
Vaccinia mCherry: inhibitors of vaccinia virus infection (mCherry reporter signal) | Vaccinia virus mCherry reporter infection, fluorescence | Potency, µM (top dose mostly 36.5 µM), actives largely listed as inhibitors | 310,000 tested, 0.63% active | AID 720579; calls by dose curve; tested in A549 cells; further: nearly all actives have a fitted effect of over 35% in size
HCV inh: HCV inhibition | Huh7.5.1 HCVcc-Cre infection, luciferase reporter, 44 h | 340,000 tested, 3.4% active | Potency, µM (titrated, usually from 41.8 µM), most hits filed as inhibitors; active means well fitted inhibition curve with a large enough effect; inconclusive means small, poorly fitted or top-dose-only effect, or another doubt; inactive means no such curve, though single readings can be large or run the other way
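Seed cells (1,000/well) for 4 h; treat with compound and infect with HCVcc-Cre, moi about 0.5. Incubate 44 h, then detect luciferase activity.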
Marburg entry inh: blocks Marburg virus binding to or entry into cells | Marburg virus pseudotyped entry inhibition, cell reporter | Potency, µM (series often up to 37.8 µM), hits mostly inhibitors | 300,000 tested, 1.8% active | AID 540276; calls by dose curve; tested in HEK293 cells
HCMV inh: blocks human cytomegalovirus replication. HFF cells, HCMV-luciferase reporter, 72 h; active compounds read low. activity change, negative = inhibition, % at 57.5 µM. 410,000 tested, 4.5% active; in the data active means activity change below about -60%; inconclusive means no clear call, values can overlap the other calls; inactive means above about -39%
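Two-dose cell screen: HFF monolayers treated with compounds and infected with luciferase-expressing HCMV at 1 PFU/cell, 72 h at 37C, then lysed for luciferase measurement.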
LASV entry inh: inhibitors of Lassa virus binding or cell entry | Lassa virus pseudotype entry inhibition, cell reporter | AID 540256 | Potency, µM (titrated, usually from 37.9 µM), most hits filed as inhibitors | 300,000 tested, 1.2% active; calls by dose curve; tested in HEK293 cells; further: nearly all actives have a fitted effect of over 50% in size
Hits are given with their value; i = inactive; ? = inconclusive; nt = not tested or not shown.

SMILES	Vaccinia Venus	Vaccinia mCherry	HCV inh	Marburg entry inh	HCMV inh	LASV entry inh
CCCCNC(=O)C1c2ccccc2OCC(=O)N1CCc1ccc(OC)c(OC)c1 (stereo not given)	i	i	nt	nt	i	nt
CCOc1cc(C(=O)N(Cc2nc(-c3ccc(C)cc3)no2)C(C)C)cc(OCC)c1OCC	i	i	nt	i	-83	i
COc1ccccc1C(=O)Nc1ccccc1OCc1cc(=O)n2cc(C)sc2n1	i	i	nt	i	i	?
c1ccc(CCc2nn3c(Cn4cnc5ccccc54)nnc3s2)cc1	i	i	i	i	i	?
O=C(NCCc1ccccc1)C1CCN(S(=O)(=O)c2ccccc2)CC1	nt	nt	i	?	-104.0	i
Cc1ccccc1CSc1nc2ccsc2c(=O)n1CCC(C)C	i	i	nt	nt	i	i
CCC1CCCCN1C(=O)C1CC(c2cc(Cl)c(OC)cc2OC)=NO1 (stereo not given)	i	i	i	i	i	i
Cc1cc(C)n2cc(CSc3nnnn3-c3ccccc3)nc2n1	nt	nt	i	i	-70.9	i
COc1ccc(OCCn2cc(C(=O)c3ccco3)c3ccccc32)cc1	i	i	nt	i	i	?
CCOC(=O)Cc1c(C)c2ccc(N(CC)CC)cc2oc1=O	i	i	10µM	i	i	i
Cc1nnc(C)c2c(C)n(C(C)c3ccccc3)c(C)c12 (stereo not given)	i	i	10µM	i	?	i
CC(C)CON=C1C[C@@H](O)[C@@H](O)[C@@H]2[C@H]3C(=O)N(C4CCCCC4)C(=O)[C@@H]3CC[C@H]12	nt	nt	nt	i	nt	?
Cn1c(C(=O)NCc2ccccc2F)cc2oc3ccccc3c21	i	?	nt	?	-63	nt
COC(=O)C1=C(c2ccc(-c3ccccc3)c(F)c2)C[C@@H]2CC[C@H]1N2C(=O)NCCOc1ccccc1Cl	?	?	14µM	nt	i	nt
Cc1ccc(-n2nc(C(=O)NCc3ccc(F)cc3Cl)c3c4ccccc4n(C)c3c2=O)cc1	i	i	nt	i	i	i
N#C/C(=C\c1cn[nH]c1-c1ccc(Cl)cc1)C(=O)NC1CC1	nt	nt	i	i	nt	?
N#C/C(=C\c1cn[nH]c1-c1ccccc1)C(=O)NC1CCCCCC1	nt	nt	25µM	?	i	i
O=C(NC1CCN(Cc2ccccc2)C1)c1cnn(-c2ncc3c(n2)-c2ccccc2CC3)c1C1CC1 (stereo not given)	i	i	nt	nt	nt	nt
Cc1cccc(-n2c(=O)c3c(c4cc(C)ccc4n3C)n(CC(=O)NCC3CCCO3)c2=O)c1 (stereo not given)	i	i	nt	nt	-106	i
Cc1ccc(Nc2ncnc3nc[nH]c23)cc1	i	i	nt	nt	nt	nt
Cc1ccc(-c2noc(CN(C(=O)c3cccs3)C(C)C)n2)cc1	i	i	?	i	i	i
COC(=O)C1=C(c2c(C)noc2C)C[C@@H]2CC[C@H]1N2C(=O)NCc1ccc(C(F)(F)F)cc1	i	i	?	nt	i	nt
COc1ccc(C)cc1NC(=O)CSc1ccc(-c2sc(C)nc2C)nn1	i	i	10µM	i	i	?
S=C(NCc1cccnc1)Nc1ccc(Oc2ccccc2)cc1	nt	nt	?	nt	-70.8	nt
CCCCNCCCOc1cccc(Cl)c1Cl	i	i	i	15µM	i	i
SMILES	Vaccinia Venus	Vaccinia mCherry	HCV inh	Marburg entry inh	HCMV inh	LASV entry inh
Cc1sc(NC(=O)c2ccco2)nc1-c1ccccc1	i	nt	14.1µM	?	i	?
CCCCNC(=O)c1nc2cc(C)c(C)cc2nc1-c1cccc(OC(F)(F)F)c1	nt	nt	nt	nt	i	nt
O=C(/C=C\Nc1ccccn1)c1ccccc1	i	i	i	?	i	2.5µM
COc1ccc(CCNc2ccc(C(CC(N)=O)NC(=O)Cc3cccc4ccccc34)cc2[N+](=O)[O-])cc1 (stereo not given)	13µM	?	i	nt	i	nt
O=C(NCCc1nc2ccccc2n1Cc1ccccc1F)c1ccc(F)cc1	i	i	nt	i	?	i
CCCc1cc(=O)oc2c(C)c(OCC(=O)NCCCn3ccnc3)ccc12	i	i	i	i	i	i
O=c1[nH]c2ccccc2n1C1CCN(C(c2cc3ccccc3o2)c2nnnn2Cc2ccccc2)CC1 (stereo not given)	?	?	nt	nt	-101	nt
O=C1CCCc2cc(S(=O)(=O)NCC3CCC(C(=O)NCc4ccccc4Cl)CC3)ccc2N1 (stereo not given)	i	i	nt	nt	i	i
COc1ccc(NC(=O)c2oc3ccccc3c2NC(=O)Cc2coc3ccc(C)cc23)cc1	i	i	nt	i	i	i
COC(=O)C1=C(c2ccc3ccccc3c2)C[C@@H]2CC[C@H]1N2C	i	i	i	nt	i	nt
COC(=O)c1c(OC)cc2c(c1C)Oc1c(Cl)c(OC(C)=O)c(Cl)c(C)c1C(=O)O2	i	i	nt	nt	nt	nt
Cc1cc(C(=O)CSc2ncnc3ccccc23)c(C)n1C1CC1	i	i	10µM	i	i	i
Clc1cccc(N2Cc3cc(-c4ccccc4)ccc3-n3nncc3C2)c1	i	i	nt	nt	-108	nt
COc1ccc(OC)c(NC(=O)CSc2ccc(-c3sc(C)nc3C)nn2)c1	i	i	nt	nt	i	?
O=C1[C@@H]2CSC(c3ccc(Cl)cc3)N2C(=O)N1c1ccccc1 (stereo not given in full)	i	i	nt	i	i	i
Nc1nc(N)c2[nH]cnc2n1	i	i	6.31µM	nt	nt	nt
COc1ccc(-c2c(C#Cc3ccsc3)c3cc(-c4ccc5c(c4)OCO5)ccc3n2C)cc1	i	i	i	nt	-71	nt
Cn1c(C(=O)NCC2CCCO2)cc2oc3ccccc3c21 (stereo not given)	i	nt	?	?	i	?
C/C(=N\NC(=S)NC1CCCCC1)c1c(F)cccc1F	i	i	?	?	-79.5	?
CCOC(=O)CC1N=NN=N1	nt	nt	nt	i	nt	nt
CC=COC(=O)N[C@@H](c1cccc(C)c1)[C@]1(C(=O)OCC)CCCC1=O	nt	nt	nt	i	nt	nt
C[n+]1cccc(Br)c1	i	i	nt	nt	nt	nt
CC(C)c1ccc(N2C(=O)N(Cc3ccccc3Cl)c3ccccc3S2(=O)=O)cc1	i	i	nt	nt	i	i
CCCOc1ccc(F)cc1-c1cc(C(=O)NCc2cc(OC)cc(OC)c2)[nH]n1	i	i	nt	nt	i	nt
O=S(=O)(c1ccc(NC(=S)NCc2ccncc2)cc1)N1CCCCC1	i	i	i	?	-64.7	i
CCOc1ccccc1NC(=O)CSc1n[nH]c(=O)n1-c1ccccc1	nt	nt	?	nt	i	nt
N#Cc1c(-c2ccccc2)c(-c2ccccc2)n(Cc2ccco2)c1NC(=O)c1cccs1	i	i	2.82µM	?	i	?
Fc1ccccc1-n1ncc2c1ncn1nc(COc3ccc(Cl)cc3)nc21	i	i	nt	i	i	i

Screening results deposited in PubChem BioAssay by National Center for Advancing Translational Sciences (NCATS).
